{
  "source": "PubChem BioAssay AID893",
  "about": "(National Center for Advancing Translational Sciences (NCATS), 2007)",
  "note": "In all, about 75,000 compounds went through this assay and about 5,700 (7.6%) were called active. Another 7% or so got no clear call; they are omitted. Calls come from the whole dose curve; as a rule, active = well fitted inhibition curve with a large enough effect; inconclusive = small, poorly fitted or top-dose-only effect; inactive = no such curve, though single readings can be large or run the other way. For the sample, actives were picked, then their nearest neighbours and some compounds at random. % is set by controls: 0 for no effect and ±100 for the full control effect; potency is the fitted concentration of half-maximal effect.",
  "data": [
    {"target": "3-hydroxyacyl-CoA dehydrogenase type-2 (Homo sapiens) (UniProt Q99714)", "test": "qHTS Assay for Inhibitors of HSD17B4, hydroxysteroid (17-beta) dehydrogenase 4;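 note: the protocol describes HADH2 (HSD17B10) and not the HSD17B4 of the title; nearly all actives have a fitted effect of over 70% in size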", "details": "recombinant HSD17B10, NADH fluorescence kinetic; series mostly up to 57.1 µM; activity change, negative = inhibition: at the top concentration", "procedure,_shortened": "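20 nM HADH2, pH 9.0 Tris/Tween; cpd preinc 15 min RT; start w/ 1 mM NAD+ + 90 uM b-hydroxybutyryl-CoA; kinetic fluor ex360/em450 q30s x 4 min; delta last-first.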", "values": [
      {"smiles": "O=C(O)c1nn(-c2ccc(Cl)cc2)c2c1C(=O)c1ccccc1C2=O", "activity change, negative = inhibition": "-2.81% [at 11.4 µM] (inactive)"},
      {"smiles": "C=C1C([C@@]2(C)C(OC(C)=O)CC(=O)O[C@@](C)(COC(C)=O)C2CC(=O)OC)C(OC=O)C(OC(=O)C(O)C(C)CC)[C@]2(C)C(c3ccoc3)CC(=O)C12O", "note": "(stereo not given in full)", "activity change, negative = inhibition": "1.47% (inactive)"},
      {"smiles": "CCN(CCCCOC(=O)c1ccc(OC)c(OC)c1)C(C)Cc1ccc(OC)cc1", "note": "(stereo not given)", "activity change, negative = inhibition": "-2.4% (inactive)"},
      {"smiles": "CCC(CCC(C)C1CCC2C3CC=C4CC(O)CC[C@@]4(C)C3CC[C@@]12C)C(C)C", "note": "(stereo not given in full)", "activity change, negative = inhibition": "5.26% (inactive)"},
      {"smiles": "CCOC(=O)N1CCC(Nc2c(NCCN3CCN(c4cccc(Cl)c4)CC3)c(=O)c2=O)CC1", "activity change, negative = inhibition": "7.7% (inactive)"},
      {"smiles": "C[C@@H](c1ccccc1)N1C(=O)[C@H]2[C@H]3[C@H](O)[C@H](O)C/C(=N/OC[C@@H](O)COCc4ccco4)[C@@H]3CC[C@@H]2C1=O", "activity change, negative = inhibition": "1.97% [at 11.4 µM] (inactive)"},
      {"smiles": "N#Cc1cccc(CSc2nnc(CCCO)n2-c2ccccc2)c1", "activity change, negative = inhibition": "7.8% (inactive)"},
      {"smiles": "COc1ccc2oc(=O)c(C(=O)N3CCN(c4ccccc4F)CC3)cc2c1", "Potency": "25.1 µM (active)"},
      {"smiles": "CCOC(=O)c1cnc(-n2nc(C)cc2C)nc1-n1nc(C)cc1C", "activity change, negative = inhibition": "-10.5% (inactive)"},
      {"smiles": "CN1CCN(c2ncncc2-c2ccc(C(=O)N(C)C)cc2)CC1", "activity change, negative = inhibition": "-0.154% (inactive)"},
      {"smiles": "CCNC(=S)NCC", "activity change, negative = inhibition": "-1.94% (inactive)"},
      {"smiles": "Cc1cccc(NC(=O)CSC(N)=O)c1C", "Potency": "31.6 µM (active)"},
      {"smiles": "CC(=O)c1cccc(NC(=O)c2ccncc2)c1", "activity change, negative = inhibition": "-9.24% (inactive)"},
      {"smiles": "N#Cc1c(NC(=O)CSc2nc3ccccc3c(=O)n2Cc2ccco2)sc2c1CCCC2", "activity change, negative = inhibition": "-28.8% (inactive)"},
      {"smiles": "CCCCn1c(SCC(=O)NCC2CCCO2)nc2ccc(N3CCOCC3)cc2c1=O", "note": "(stereo not given)", "Potency": "31.6 µM (active)"},
      {"smiles": "CCOC(=O)CCCNC(=O)CN1C(=O)NC(CCc2ccccc2)C1=O", "note": "(stereo not given)", "activity change, negative = inhibition": "5.32% (inactive)"},
      {"smiles": "Cc1ccnc(N2CCCC(C(=O)Nc3cc(F)ccc3C)C2)n1", "note": "(stereo not given)", "Potency": "25.1 µM (active)"},
      {"smiles": "COC(=O)c1cccc(NC(=O)CSc2nc(C)cc(=O)[nH]2)c1", "activity change, negative = inhibition": "-5.5% (inactive)"},
      {"smiles": "Cn1c(=O)n2n(c1=O)[C@H]1[C@H](O)[C@H]3O[C@H]3C(=O)[C@H]1CC2", "activity change, negative = inhibition": "-7.54% [at 11.4 µM] (inactive)"},
      {"smiles": "COc1ccc2nc(NC3=NCN(CC4CCCO4)CN3)nc(C)c2c1", "note": "(stereo not given)", "Potency": "31.6 µM (active)"},
      {"smiles": "COCCCNC(=O)c1ccc2c(c1)ncn2-c1ccccc1OC", "activity change, negative = inhibition": "-20.2% (inactive)"},
      {"smiles": "O=C1CCCN1CCCNc1ncnc2c1[nH]c1ccccc12", "Potency": "31.6 µM (active)"},
      {"smiles": "CC(=O)c1c(N2CCOCC2)nc(=S)n(Cc2ccccc2)c1C", "activity change, negative = inhibition": "6.31% (inactive)"},
      {"smiles": "COc1ccc(C(=O)NC(=O)CSc2nnc(-c3ccco3)n2-c2ccccc2)cc1", "activity change, negative = inhibition": "-19.2% (inactive)"},
      {"smiles": "CN(C)c1cc2c(Nc3ccc4c(cnn4Cc4ccccc4)c3)ncnc2cn1", "activity change, negative = inhibition": "-7.72% (inactive)"},
      {"smiles": "CNC(=O)CSc1nnc(CCc2ccccc2)n1-c1ccccc1", "activity change, negative = inhibition": "-5.46% (inactive)"},
      {"smiles": "COc1cccc(Cn2c(=O)c(CCc3ccccc3)nc3cnc(N(C)C)nc32)c1", "Potency": "25.1 µM (active)"},
      {"smiles": "Clc1ccc(C2[C@H]3CN(CC4CCCCC4)[C@H](c4ccccc4)C34CC2(c2cccnc2)C4)cn1", "note": "(stereo not given in full)", "activity change, negative = inhibition": "2.17% (inactive)"},
      {"smiles": "CCOc1ccc(C2C(C(=O)NC)=C(C)Nc3nc4ccccc4n32)cc1OC", "note": "(stereo not given)", "activity change, negative = inhibition": "-3.06% (inactive)"},
      {"smiles": "COC(=O)c1cn(CC(=O)NCc2cccs2)c2ccccc12", "activity change, negative = inhibition": "-2.79% (inactive)"},
      {"smiles": "COc1c(C(=O)N2CCCC2)ccc2ccccc12", "activity change, negative = inhibition": "4.92% (inactive)"},
      {"smiles": "CCOC(=O)c1ccc2[nH]c(C)c(CN3CCN(C)CC3)c(=O)c2c1", "activity change, negative = inhibition": "-8.08% (inactive)"},
      {"smiles": "CCCC(=O)Nc1cc(OCC)c(NC(=O)NC2CCCCC2)cc1OCC", "activity change, negative = inhibition": "10.6% (inactive)"},
      {"smiles": "O=C(CSC1=Nc2ccccc2C2=NC(c3ccccc3)C(=O)N12)NCC1CCCO1", "note": "(stereo not given)", "Potency": "31.6 µM (active)"},
      {"smiles": "O=C(O)c1ccc(NC(=O)c2cccs2)cc1", "activity change, negative = inhibition": "6.76% (inactive)"},
      {"smiles": "CC(=O)c1cc2c(cc1N)OCO2", "activity change, negative = inhibition": "3.78% (inactive)"},
      {"smiles": "COc1cccc([C@H]2Oc3ccc(OC)cc3/C(=N\\OCC[C@@H]3C=C[C@H](OC(C)=O)[C@H](COC(C)=O)O3)[C@@H]2O)c1", "activity change, negative = inhibition": "-5.53% [at 11.4 µM] (inactive)"},
      {"smiles": "CC(=O)OCC1OC(C#Cc2ccccc2Cl)C=CC1OC(C)=O", "note": "(stereo not given)", "activity change, negative = inhibition": "-6.58% [at 11.4 µM] (inactive)"},
      {"smiles": "CCCCCCN(C(=O)CCCCCN1C(=O)NC(c2ccc(C(F)(F)F)cc2)C(C(=O)OCc2ccccc2)=C1C)C(C(=O)NCCCC)c1ccc(OCC(=O)OC)c(C(=O)OC)c1", "note": "(stereo not given)", "activity change, negative = inhibition": "-15.2% (inactive)"},
      {"smiles": "COC(=O)c1ccc(C2C3=C(Nc4nnnn42)c2ccccc2OC3)cc1", "note": "(stereo not given)", "Potency": "25.1 µM (active)"},
      {"smiles": "CC(=O)Nc1ccc(S(=O)(=O)N2CCCC2C(=O)O)cc1", "note": "(stereo not given)", "activity change, negative = inhibition": "-5.4% (inactive)"},
      {"smiles": "COc1ccc2[nH]c(=O)c(CN(Cc3nnnn3CCc3ccccc3)CC3CCCO3)cc2c1", "note": "(stereo not given)", "Potency": "25.1 µM (active)"},
      {"smiles": "O=C(O)Cc1ccc(NC(=O)c2cccs2)cc1", "activity change, negative = inhibition": "2.96% (inactive)"},
      {"smiles": "COC(=O)c1ccc(NC(=O)CSc2nnc(Cc3cccn3C)n2-c2ccc(F)cc2)cc1", "activity change, negative = inhibition": "7.48% (inactive)"},
      {"smiles": "CCOC(=O)CN1C(=O)C(O)(CC(=O)c2ccccn2)c2ccccc21", "note": "(stereo not given)", "activity change, negative = inhibition": "-5.79% (inactive)"},
      {"smiles": "CCCNC(=O)C1CC(=O)N(c2ccc(OCC(=O)Nc3cccc(C)c3C)cc2)C1", "note": "(stereo not given)", "activity change, negative = inhibition": "0.177% (inactive)"},
      {"smiles": "O=Cc1c(Cl)cccc1Cl", "activity change, negative = inhibition": "-1.86% (inactive)"},
      {"smiles": "Nc1nc2c(nc(Cl)n2C2OC(CO)C(O)C2O)c(=O)[nH]1", "note": "(stereo not given)", "activity change, negative = inhibition": "2.31% (inactive)"},
      {"smiles": "CCOC(=O)c1ccccc1NC(=O)CC1Nc2ccccc2NC1=O", "note": "(stereo not given)", "activity change, negative = inhibition": "0.318% (inactive)"},
      {"smiles": "COC(=O)c1ccc(/C=N\\n2c(C)nnc2C)cc1", "activity change, negative = inhibition": "7.86% (inactive)"}
    ]}
  ]
}
